# Measured values taken from the supplement of paper PMC6522484.
# ± gives the standard deviation of the averaged measurements.
# Tested on: SW480
# Test: TCF/Wnt firefly luciferase reporter signal relative to plate median (fraction of plate median); higher = higher Wnt reporter signal
# Conditions: 5 µM; treatment time 24 h; reporter: 7TFP
# In short: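 Values are well luminescence normalised to the plate median, from either a firefly luciferase or a CellTiterGlo readout on parallel plates. The cells, colorectal cancer lines stably transduced with lentiviral 7TFP or TCF4/Wnt firefly luciferase reporters, were treated with library compounds at a final 5 µM for 24 h. The mean of two independent replicates is listed.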
row,SMILES,TCF/Wnt firefly luciferase reporter signal
1,"CC(C)C1NC(=O)C2CCCN2C1=O (single isomer, unassigned; isomere) [Cyclo(prolylvalyl) (Isomere)]",0.944 ± 0.11
2,COc1c2c(c(O)c3c4c(c(C)cc13)C1OC3(C(OC)OC)OC1C(O[C@H]1C[C@@H](O)[C@@](O)(C(C)=O)[C@H](C)O1)(O4)C3(O)CO)C(=O)C(O)CC2O[C@H]1C[C@@](C)(O)[C@H](OC(C)=O)[C@H](C)O1 (stereo partly drawn) [Trioxacarcin B],0.893 ± 0.14
3,CO[C@@]12[C@H](COC(N)=O)C3=C(C(=O)C(C)=C(N)C3=O)N1C[C@@H]1N[C@@H]12,0.843 ± 0.13
